# Test results as given in the supplement of paper PMC10105736.
# A number with no mark means an inactive call.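 Rule for the calls: active = MAPPIT score above the 99th percentile of random reference set scores in the same batch; inactive = at or below it.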
# B1: mtTFB2 (protein)
# chain: MLPLRCSWSFARANYSTKKELVTRYSGDFPEKLLNRKQKVPTHMYIANSEAAARINQYLEPHFQSSGCDTVMELNSGAGYFTRHLLDRESQFRRIILLESMDHFMPKIQELHTLYPERVKVRQGDFVNLWKLVYMDKMDGGSRVADLLSDVPQKAFTDDINMLVFGAVGSYPFFKHLINSLIFQTSLFNLGRCEMILAMPPPIYIHLTCNNEIGYLIYRSTSVLFQILFEHKFIAKVPREDFLPQQMAYSPTKSSKLGKVQSINPEYLYLVKFTPRRNLHELCQSQDLPALWFFIKQNYVSRRNRIIPNLEKWVPGCGPRLIINPKSSESVTPIYPDELPKKLPQYSCQSTTMSTRNYYPGINIYTQFGDLLPSQILTLFSQFRQWPEYGESSFLASLENALLKLETANDEPNLEDGVTLPEEDDAEADEIIEEESPVPATTPVKRRRKASS
# B2: Bin1 (protein)
# chain: MANVESMIVEEKTQVKQIDREKTCPMLLRVFCSTGRHHSVSEYMFGNVPTNELQIYTWQDATLHELTSLVRDVNPDTRKKGTYFDFAVVYPNFRSNHFQMREIGVTCTGQKGIDDNKTLAQAKFSIGDFLDISITPPNRLPPTARRQRPY
# B3: Nup107 (protein)
# chain: MADSPFPRSSRSGLLRTTLNSSMPPQNLSHSLLILEKSNAEQNELSLMEDTGDDLDRGKSRMDVLFPQFFDVLQAQGNGQEAFEVIQSLTQVCRGVVEQLELEIDHGMGGEQGARQRESMLTWLRQEINTWRLLHALFYDRILLQTDRQADDEMQDGPTLGGSEKEVIQQLYALNATLREYQLVVDWLEACYDRGEQQNPLHAHDRMMAWENTLFQLENLQGAAFGKGHKIVTRLDPDAPVREKRPLHALDEEDNLRLSRAIFELIRAGRVDDGLKLCKHFGQTWRAAILEGWRLHEDPNFEQNVSVLHEKLPIEGNPRRDIWKRCAWMLADSKNYDEYSRATAGVFSGHLGSLKTLLHSNWHDLLWAHLKVQIDIRVESEIRGCCLKNYQPMPDDYWNGRMTMEQIFEELNVAKDASVRDFAQSQLGIIQRHLILDTCGELIQHMVRWVEKDTSQQSPHQLRFMAHIVLFLRQIGRVEQERQAEKIVAAYVEALIARGEPQLIAYYTASLSNPLQVQLYSRFLEQVEQKRPRELAVDAALQAGLDVEQITRVTVQNIRLAHQPLGEFGEPQSGEISAIDQRKISALEWLIHLPEQRGELLWQANAMIRTYLASSKVECMRQTFRMVPADIVQQLVSLYGSVDNIPPREECCLKEYLCYKAYLSGVDSFVEWNRLQQNRPKKPQTSHAASSQDNFTERMASERKEQAHRSEVVRWEHKVKEQAKQTIELLYNVLMFPDKGWLVDPFIAKLPENAVQLSWDHRLLQMEKLRSICIPEIALFLNEVMFKSGDFAGCVRLADEISSENRQLYKVYTKHKLAELLAKIADASLELLNSKLDPWGYPITT
# B4: sun (protein)
# chain: MTAWRAAGITYIQYSNIAARILRESLKTGLRADAAKRDASHVKFTPWANGKPAQRQTQSES
# B5: eIF4E1 (protein)
# chain: MQSDFHRMKNFANPKSMFKTSAPSTEQGRPEPPTSAAAPAEAKDVKPKEDPQETGEPAGNTATTTAPAGDDAVRTEHLYKHPLMNVWTLWYLENDRSKSWEDMQNEITSFDTVEDFWSLYNHIKPPSEIKLGSDYSLFKKNIRPMWEDAANKQGGRWVITLNKSSKTDLDNLWLDVLLCLIGEAFDHSDQICGAVINIRGKSNKISIWTADGNNEEAALEIGHKLRDALRLGRNNSLQYQLHKDTMVKQGSNVKSIYTL
# B6: esn (protein)
# chain: MQQAPQQQQHPHPPSSSYYTQTESELLQIEAGGTGLTFASHSQRPESAISQVASTAHLDVPSAASSGSGGSAVSGGSGGAPESAGRFVSPLQRRHCQPPSHLPLNSVASPLRTASYKSAAAVAGHGFHHSHHQQLDFQRNSQSDDDSGCALEEYTWVPPGLRPDQVRLYFSQLPDDKVPYVNSPGEKYRVKQLLHQLPPQDNEVRYCHSLSDEERKELRIFSAQRKREALGRGAVRLLSDERPCKGCEEPLSGGDIVVFAQRLGAQLCWHPGCFVCSVCKELLVDLIYFQRDGNLYCGRHHAETQKPRCSACDEIIFSDECTEAEGRTWHMKHFACQECEHQLGGQRYIMREGKPYCLACFDTMFAEYCDYCGEVIGVDQGQMSHDGQHWHATDQCFSCCTCRCSLLGRPFLPRRGTIYCSIACSKGEPPTPSDTSSGPQLRPTHRASTSSQIAKSPRRGGERERDPGRKAHHGHPKATGSAGDLLERQERQRMEAAGVADLLLGGGVPGMPRPAHPPPIDLTELGISLDNICAGDKSIFGDTQTLTNSMPDMLLSKADDSHSYQSIDKINLNSPSNSDLTQSTQELANELELDNEPVRELPHDGYEQLFANNRNQEHPAEQYDDEQLDNRPMKEVRFHSVQDTMSRSKSYTDNSNARRRRRRRNQSRSSSEMQINQTNLRLHNAQTQVGTTPLNLLNNLDNCDVASICSTCSSSSSSDMDDYVYRLPARKHYGGVRVAYVPNDALAYERKKKMAQDSSLAPGAGNASVGGAPAIMHESKNCTIS
# How the values were obtained:
# Assay in all cases: MAPPIT interaction score (arbitrary units); higher = stronger binary interaction signal, active = hit call of the paper
# [1] = molecular target: abs; settings: MAPPIT configuration: N-N; pair source set: DPIM
# [2] = molecular target: bcd; settings: MAPPIT configuration: N-N; pair source set: Lit-BM-16
# [3] = molecular target: Yp2; settings: MAPPIT configuration: N-N; pair source set: Curagen_high_conf
# [4] = molecular target: alrm; settings: MAPPIT configuration: N-N; pair source set: DPIM
# [5] = molecular target: Zif; settings: MAPPIT configuration: N-N; pair source set: screen_2
# [6] = molecular target: Zpr1; settings: MAPPIT configuration: N-N; pair source set: Finley_Y2H
# [7] = molecular target: sinah; settings: MAPPIT configuration: N-N; pair source set: Lit-BS-16
# 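Note: HEK293T cells with Epo stimulation, STAT-responsive firefly luciferase reporter, fold induction versus unstimulated cells divided by the larger fold induction of two negative controls lacking either bait or prey.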
binder,measurement,setting,value
B1,MAPPIT interaction score,[1],2
B2,MAPPIT interaction score,[2],-0.341
B3,MAPPIT interaction score,[3],0.235
B4,MAPPIT interaction score,[4],-0.31
B5,MAPPIT interaction score,[5],-0.101
B6,MAPPIT interaction score,[6],0.202
same,MAPPIT interaction score,[7],3.43 (active)
